SW480 rereplic: induces DNA re-replication in SW480 colon adenocarcinoma cells | SW480 DNA re-replication, Hoechst DNA content imaging, 48 h | Potency, µM (highest dose often 46.1 µM), for the others: at the top dose re-replication activation, hits mostly activators | hit rate 1.8% among 340,000; also: potency is read from the fitted curve at half-maximal effect; % of control where 0% means no effect; nearly all actives have a fitted effect of over 55% in size
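Treated cells incubate 48 hr (37 C, 5% CO2), are stained 40 min with Hoechst, and nuclear fluorescence is enumerated; a rise in nuclei with high DNA signal marks re-replication.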
BCR signal inh: inhibitors of chronic active B-cell receptor signaling. hit rate 0.05% among 340,000. Potency, µM (doses to about 46.1 µM), inactives show at the top dose activity change, negative = inhibition, most hits filed as inhibitors. ABC-DLBCL IkBa-CBG/CBR reporter, luminescence ratio, 4 h; active = well fitted inhibition curve with a large enough effect in the signal ratio, with a control signal flat, not every such curve was filed as active; inconclusive = small, poorly fitted or top-dose-only effect, or effect the other way, or a change in a side signal; the % refers to the signal ratio;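 also: potency is read from the fitted curve at half-maximal effect; plate controls were basal doxycycline-induced cells for no effect and cells given 10 µM MG132 for full effect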
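Cell line TMD8 (human ABC DLBCL), stably expressing tet-inducible CBG68-IkBa fusion and CBR; IMDM/0.5% FBS; cpd up to 46 uM; dox induction, 4 h, 37C/5% CO2; dual luminescence; green/red ratio; MG132 control.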
DT40 TDP1 CPT: DT40-hTDP1 cell growth loss with CPT; chicken DT40 Tdp1-/-;hTDP1 cells + 20 nM CPT, ATP luminescence, 48 h; Potency, µM (series often up to 46.2 µM), for inactives: at the highest dose activity change, negative = growth inhibition, actives largely listed as inhibitors; hit rate 12% among 420,000; also: potency is read from the fitted curve at half-maximal effect; % is scaled to controls: 0 for no effect and ±100 for the full control effect; nearly all actives have a fitted effect of over 55% in size
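Cell growth measured by CellTiter-Glo luminescence after a minimum 48 h, 37 C compound exposure with 20 nM CPT in Tdp1-knockout DT40 cells stably expressing hTDP1, seeded 400/well; qHTS titration format.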
MCF10A rerep: inducers of DNA re-replication in MCF 10A breast cells. Potency, µM (highest dose often 46.1 µM), without a hit: at the top dose activity, positive = re-replication, most hits filed as activators. MCF 10A DNA re-replication, Hoechst nuclear intensity, 48 h. hit rate 2.9% among 350,000; also: potency is read from the fitted curve at half-maximal effect; % of control where 0% means no effect; nearly all actives have a fitted effect of over 50% in size
IL1B secr inh: inflammasome signaling inhibition, IL-1 beta readout; THP-1 LPS/ATP IL-1B secretion, AlphaLISA, 16 h; active compounds read low; hit rate 4.7% among 360,000; activity change, % at 57.5 µM; in the data active = activity change below about -50%; inconclusive = mostly about -30% to -49%; also: % is scaled to controls: 0 for no effect and ±100 for the full control effect
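THP-1 cells pretreated 1 hr with compounds (up to 57.5 uM final), then stimulated with LPS (250 ng/mL final) plus ATP (1.25 mM final); secreted IL-1B measured by AlphaLISA after 16 hr, decreased signal indicating inhibition.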
TDP1 cell noCPT: qHTS for Inhibitors of human tyrosyl-DNA phosphodiesterase 1 (TDP1): qHTS in cells in absence of CPT; Potency, µM (titrated, usually from 46.2 µM), for inactives: at the highest dose activity change, negative = growth inhibition, actives largely listed as inhibitors; hit rate 15% among 420,000; DT40 Tdp1-/- hTDP1 cells, no CPT, ATP luminescence, 48 h; AID 686978, 2013; also: potency is read from the fitted curve at half-maximal effect; % is scaled to controls: 0 for no effect and ±100 for the full control effect; nearly all actives have a fitted effect of over 55% in size
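A cellular qHTS used chicken DT40 cells lacking endogenous Tdp1 but carrying stably transfected human TDP1. Compounds were applied without camptothecin, and cell growth kinetics were judged by ATP-dependent luminescence after ≥48 hr.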
* hit, by the source's call; [ ] = dose if it differs, or a comment. Rows were chosen to be rich in hits. Some 19% of all compounds tested hit in one or more screens of this group. Unless noted, calls follow the shape of the dose curve; as a rule, active = well fitted curve in the direction sought with a large enough effect; inconclusive = small, poorly fitted or top-dose-only effect, or another doubt; inactive = no such curve, though single readings can be large; an effect the other way counts as inactive or inconclusive.

For CC(C)(C)CC(=O)Nc1cccc2c1CCCC2 the results were SW480 rereplic 0%, BCR signal inh -11%, DT40 TDP1 CPT -4%, MCF10A rerep 13%, IL1B secr inh -8 and TDP1 cell noCPT -13%.
Screening CCOc1ccc(NC(=O)CCS(=O)(=O)c2cc3c4c(c2)CCN4C(=O)CC3)cc1 returned DT40 TDP1 CPT -1% and TDP1 cell noCPT -6%.
Screening Cc1ccc(-n2c(C)cc(/C=N/NC(=O)Cn3c4ccccc4c(=O)c4ccccc43)c2C)cc1 returned SW480 rereplic 12µM*, BCR signal inh -5%, DT40 TDP1 CPT inconclusive, MCF10A rerep 15µM*, IL1B secr inh -10 and TDP1 cell noCPT inconclusive.
Cc1ccc(NC(=O)C2=COCCO2)cc1S(=O)(=O)N1CCOCC1 was read as SW480 rereplic -1%, BCR signal inh -3%, DT40 TDP1 CPT 7%, MCF10A rerep -3%, IL1B secr inh 0 and TDP1 cell noCPT -28%.
For O=C(NC(=S)Nc1cccc([N+](=O)[O-])c1)c1ccco1 the results were SW480 rereplic -6%, BCR signal inh 1%, DT40 TDP1 CPT 3%, MCF10A rerep 0%, IL1B secr inh 15 and TDP1 cell noCPT -13%.
For O=C(CSc1nc(=O)n(Cc2ccco2)c2c1CCC2)NCc1ccccc1Cl the results were BCR signal inh inconclusive, DT40 TDP1 CPT -2% and TDP1 cell noCPT -14%.
For Cc1cccc(-c2cc(=O)c3cc(Br)ccc3o2)c1 the results were DT40 TDP1 CPT 26% and TDP1 cell noCPT -8%.
For CN(C)c1ccc2c(c1)Sc1cc(N(C)C)ccc1N2C(=O)c1ccccc1 the results were SW480 rereplic 29%, BCR signal inh inconclusive, DT40 TDP1 CPT inconclusive, MCF10A rerep 25%, IL1B secr inh -11 and TDP1 cell noCPT 21µM*.
For COc1ccc(Cl)cc1S(=O)(=O)NCc1ccc2c(c1)CCN2C(=O)c1cccc(C)c1 the results were DT40 TDP1 CPT 3.3µM* and TDP1 cell noCPT 4.6µM*.
Screening CC(=O)N(C)c1ccc(NC(=O)/C=C/c2ccccc2Cl)cc1 returned SW480 rereplic 8%, BCR signal inh 6%, DT40 TDP1 CPT inconclusive, MCF10A rerep 9%, IL1B secr inh -4 and TDP1 cell noCPT 13µM*.
For CCOC(=O)CCc1c(C)c2ccc(OCc3cc([N+](=O)[O-])ccc3OC)cc2oc1=O the results were SW480 rereplic -5%, BCR signal inh 0%, DT40 TDP1 CPT 26µM*, MCF10A rerep 16%, IL1B secr inh -1 and TDP1 cell noCPT 23µM*.
For CN(C)S(=O)(=O)c1ccc2nnn(O)c2c1 the results were SW480 rereplic -2%, BCR signal inh 0%, DT40 TDP1 CPT inconclusive, MCF10A rerep -5%, IL1B secr inh 7 and TDP1 cell noCPT inconclusive.
`CCn1cc(S(=O)(=O)c2ccc(C)cc2C)c(=O)c2cc(F)c(N3CCCCC3)cc21` gave DT40 TDP1 CPT inconclusive and TDP1 cell noCPT 23µM*.
For CCc1ccc(C(C)NC(=O)c2cc(C)oc2C)cc1 (centres undefined) the results were SW480 rereplic 17%, BCR signal inh -2%, DT40 TDP1 CPT 21µM*, MCF10A rerep inconclusive, IL1B secr inh -2 and TDP1 cell noCPT 23µM*.
Screening O=CN1CCCN(C(=O)c2cc(NC(=O)c3ccccc3)cc3ncn(C4CCCC4)c23)CC1 returned DT40 TDP1 CPT 20% and TDP1 cell noCPT -13%.
Screening CCc1nnc(NC(=O)c2cc(Cl)ccn2)s1 returned SW480 rereplic inconclusive, BCR signal inh inconclusive, DT40 TDP1 CPT 2.9µM*, MCF10A rerep 21%, IL1B secr inh 53 and TDP1 cell noCPT 2.6µM*.
Screening COc1ccc(N2CCN(CCNC(=O)c3ccc4c(c3)[nH]c(=S)n3c5ccccc5nc43)CC2)cc1 returned SW480 rereplic 7.3µM*, BCR signal inh inconclusive, DT40 TDP1 CPT 4.6µM*, MCF10A rerep 13%, IL1B secr inh -2 and TDP1 cell noCPT 2.1µM*.
NC(=O)c1ccc(-c2nc(-c3ccc4c(c3)OCO4)c(-c3ccccn3)[nH]2)cc1 was read as DT40 TDP1 CPT 21µM* and TDP1 cell noCPT 19µM*.
COc1ccc(NC(=O)CSC2=Nc3ccccc3C3=NC(CCC(=O)NC4CCCCC4)C(=O)N23)cc1Cl (centres undefined) was read as DT40 TDP1 CPT inconclusive and TDP1 cell noCPT 23µM*.
O=C(O)c1cccc(NC2=C(Cl)C(=O)c3ccccc3C2=O)c1 was read as SW480 rereplic inconclusive, BCR signal inh inconclusive, DT40 TDP1 CPT 12µM*, MCF10A rerep inconclusive, IL1B secr inh -65* and TDP1 cell noCPT 13µM*.
For COc1cc(NS(=O)(=O)c2cc(C(=O)NCCc3ccccn3)ccc2OC)cc(OC)c1 the results were SW480 rereplic 15%, BCR signal inh 0%, DT40 TDP1 CPT 4%, MCF10A rerep -25%, IL1B secr inh 17 and TDP1 cell noCPT -25%.
CN(C)c1ccnc(-c2ccccc2C(F)(F)F)n1 was read as DT40 TDP1 CPT -25% and TDP1 cell noCPT inconclusive.
Oc1c(N=NC(=S)Nc2ccccc2F)c2ccccc2n1Cc1ccc(F)cc1 was read as SW480 rereplic 0%, BCR signal inh -20%, DT40 TDP1 CPT 5.2µM*, MCF10A rerep -5%, IL1B secr inh -9 and TDP1 cell noCPT 2.3µM*.
Cc1ccc(F)cc1NC(=O)C1CC(=O)N(Cc2ccccc2)C1 (centres undefined) was read as DT40 TDP1 CPT 3%, IL1B secr inh 8 and TDP1 cell noCPT -8%.
`CC(=O)c1ccccc1OCCOc1ccccc1C(C)=O` gave SW480 rereplic -18%, BCR signal inh 0%, DT40 TDP1 CPT -14%, MCF10A rerep -9%[9.22 µM], IL1B secr inh 0 and TDP1 cell noCPT inconclusive.
`Cc1ccc(S(=O)(=O)N(CC(=O)N/N=C/c2cccc(C)c2)c2cccc3cccnc23)cc1` gave SW480 rereplic 7%, DT40 TDP1 CPT inconclusive, MCF10A rerep 4%, IL1B secr inh -10 and TDP1 cell noCPT 21µM*.
Screening COC(=O)C1=CN(c2ccc(C)cc2)C(N)=C(C#N)C1c1ccccc1F (centres undefined) returned DT40 TDP1 CPT inconclusive, IL1B secr inh -12 and TDP1 cell noCPT inconclusive.
